Source: PubChem BioAssay AID651692 (Broad Institute, 2012)
Entries with a potency or affinity are not part of this list. Calls of active or inactive are those of the source.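 How the source made its calls: active means fitted half-maximal concentration for loss of cell signal no higher than twice the top valid tested concentration; inconclusive means flat curve at 30 to 70% inhibition, or poor fit; inactive means flat within 30%, signal rise, or potency above limit.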

Experiment: MDA-MB-231 cell growth inhibition, dose response, cytotoxicity control for RAD54 inhibitor project, CellTiter-Glo luminescence, cherry-pick (AID 651692);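 further: more negative values mean stronger loss of viable cell signal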
Conditions: MDA-MB-231 viability, 24 h; series mostly up to 26 µM

Structure (SMILES) | outcome
O=c1c2ccccc2oc2ccc(NCCCN3CCOCC3)cc12 | inactive
CCOC(=O)Nc1c2ccccc2nc2ccccc12 | inactive
Cn1c(C(=O)NCCCN2CCOCC2)cc2c(=O)n(C)c3ccccc3c21 | inactive
CCNCCNC(=O)c1c(O)c2cccc3c2n(c1=O)CCC3 | inactive
CN(C)CCNC(=O)c1cccc(-c2cnc3c(NC=O)cc(-c4ccc(F)cc4)cn23)c1 | inactive
CN(C)CCNC(=O)c1cccc(-c2cnc3c(NC=O)cc(-c4cccc(F)c4)cn23)c1 | inactive
CC(=O)Nc1cc(-c2cccc(C(=O)NCCN(C)C)c2)cn2c(-c3ccccc3)cnc12 | inactive
CCN(CC)CCNC(=O)c1cc2cc3ccc(OC)cc3nc2o1 | inactive
COc1ccc(C)c2sc(N(CCN(C)C)C(=O)c3ccc4ccccc4c3)nc12 | inactive
Cc1c(-c2cc(Br)ccc2O)nc2cc3c(cc2c1C)OCO3 | inactive
COc1ccc(Cl)c2sc(N(CCN(C)C)C(=O)C3=COCCO3)nc12 | inactive
COc1ccc2cc3cc(C(=O)NCCCN4CCC(C)CC4)oc3nc2c1 | inactive
CCCNc1nc2nc3ccccn3c(=O)c2cc1C(=O)NCCN1CCOCC1 | inactive
Cc1[nH]ccc2c1[nH]c1cc(=O)ccc12 | inactive
Cc1c(CN(C)C)c2c(n1C)C(=O)c1ccc(Br)cc1-2 | inactive
CCOC(=O)c1c(CN2CCCCC2)n(C)c2cc(Br)c(OC)cc12 | inactive
CC(=O)Nc1sc2c(c1-c1nc3ccccc3s1)CN(C(C)C)CC2 | inactive
COc1cc2c(C#N)c(N3CCN(C)CC3)nc(N)c2c(N)n1 | inactive
CCOC(=O)c1cnc2ccc(C)cc2c1NCCN1CCOCC1 | inactive
CN(C)CCN(C(=O)CN1C(=O)c2ccccc2C1=O)c1nc2cc3c(cc2s1)OCCO3 | inactive

Structure (SMILES) | outcome
CCN1CCN(c2ccc(Nc3ccnc4ccccc34)cc2)CC1 | inactive
COc1ccccc1Nc1nc(NCC2CCCO2)c2ccccc2n1 (centres undefined) | inactive
COc1ccc2nc(C)cc(Nc3ccc(C)cc3)c2c1 | inactive
O=C1c2cccc3cccc(c23)C(=O)N1CCCn1ccnc1 | inactive
OCCNc1nc(Nc2ccc(O)cc2)nc2ccccc12 | inactive
Cc1ccc(S(=O)(=O)N2CCOCC2)c(C)c1NS(C)(=O)=O | inactive
CCN(CC)CCn1c2ccc(Cl)cc2c2nc(C)sc21 | inactive
CCOCCCNC(=S)Nc1ccc2nc(N3CCCC3)cc(C)c2c1 | inactive
COc1ccc(-c2cc(NC=O)c3ncc(-c4cccc(C(=O)NCCN(C)C)c4)n3c2)cc1 | inactive
Cc1cccc(-c2nc(NCCCN(C)C)c3ccccc3n2)c1 | inactive
CCN1CCN(CCCNC(=O)c2cc3cc4ccc(OC)cc4nc3o2)CC1 | inactive
Cc1ccc(-c2nc(NCCN(C)C)c3ccccc3n2)cc1 | inactive
Cc1cccn2c(=O)c3cc(C(=O)NCCc4ccccc4)c(=N)n(CCCn4ccnc4)c3nc12 | inactive
CCN1CCN(c2cc(C)c3cc(NC(=S)N4CCCC(C)C4)ccc3n2)CC1 (centres undefined) | inactive
COc1ccc(Nc2cc(C)nc3ccc(OC)cc23)cc1 | inactive
CCOCCCNC(=S)Nc1ccc2nc(N3CCN(CC)CC3)cc(C)c2c1 | inactive
CCn1c(=N)c(C(=O)NCCCOC)cc2c(=O)n3cccc(C)c3nc21 | inactive
O=c1c2ccccc2oc2cc(NCCCN3CCOCC3)ccc12 | inactive
Cc1cc(C)n(-c2nc(NCCN(C)C)c3c4c(sc3n2)COC(C)(C)C4)n1 | inactive
